Experimental data reported in PubChem BioAssay AID1626 (SRMLSC, 2009).
The whole screen tested about 220,000 compounds, of which about 2,000 (0.91%) were called active. Not shown: some 2% with an inconclusive outcome. A selection follows. Entries with a potency or affinity are not part of this list. A number with no mark means an inactive call. Rule as the data show it: inconclusive = inhibition above about 80% without an active follow-up result; inactive = below that; test concentration not stated here.

Experiment: M. tuberculosis H37Rv growth inhibitors, H37Rv strain (AID 1626);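 also: bacteria incubated seven days before Alamar blue readout; 0% = bacteria only wells and 100% = bacteria with antibiotic wells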
Conditions: stronger effect = higher value, concentration not given here

Point of comparison: `CCOC(=O)N1CCN(C(=O)CCCn2c(=O)[nH]c3ccccc3c2=O)CC1`, inhibition 1.26%. Against it:
- Cc1onc(-c2c(F)cccc2Cl)c1C(=O)Nc1nccs1 — higher, 6.17%
- COC(=O)c1nc(N)sc1-c1ccc(OC)cc1 — lower, -1.47%
- CCCS(=O)(=O)N1CCN(Cc2ccc([N+](=O)[O-])cc2)CC1 — higher, 5.19%
- COc1ccc(CNC(=O)COC(=O)c2ccc(Br)cc2)cc1 — higher, 5.06%
- CN(C)NC(=O)C(NC(=O)c1ccccc1)C12CC3CC(CC(C3)C1)C2 (stereo unspecified) — lower, -4.07%
- CCn1c(=O)c(C(=O)CN2CCCc3ccccc32)c(N)n(Cc2ccccc2)c1=O — lower, -5.75%
- COc1ccc(-c2nnc3n2C(C)(C)Cc2cc(OC)c(OC)cc2-3)cc1 — higher, 3.77%
- COC(=O)[C@@H](NC(=O)Nc1ccc(OC)cc1)C(C)C — higher, 2.16%
- COc1ccc(NS(=O)(=O)c2ccc(O)c(C(=O)OCC(=O)NC(C)C3CC4CCC3C4)c2)cc1 (stereo unspecified) — lower, -0.76%
- CCc1ccc(NC(=O)c2ccccc2Br)cc1 — higher, 6.96%
- CC(SC1CCCC1)C(=O)NC(C)(C#N)C(C)C (stereo unspecified) — lower, -2.88%
- CC(C)(C)NC(=O)C1CCC(CNc2c(N3CCCCC3)c(=O)c2=O)CC1 (stereo unspecified) — lower, -2.67%
- COc1ccc(NC(=O)CN2CCN(C3c4ccccc4-c4ccccc43)CC2)cc1 — higher, 18.1%
- CCOc1ccc(NC(=O)CN2CCN(CC(=O)Nc3ccc(F)c(F)c3)CC2)cc1 — higher, 10.7%
- CCOc1ccc(NC(=O)CN2CCN(CC(=O)Nc3ccc(F)cc3)CC2)cc1 — higher, 9.61%
- COc1ccc(NC(=O)CN2CCN(C3c4ccccc4-c4ccccc43)CC2)c(OC)c1 — higher, 28.6%
- COc1ccc(C(=O)N[C@H](C(=O)OCc2cc(=O)oc3cc(C)ccc23)C(C)C)cc1 — higher, 9.93%
- Cc1cccc(C)c1OCCCCn1cnc2ccccc2c1=O — lower, -6.94%
- COC(=O)C1=C(C)NC(C)=C(C(=O)OC)C1C1CC=CCC1 (stereo unspecified) — higher, 5.42%
- Cc1cccn2cc(-c3cccc(NC(=O)c4cccs4)c3)nc12 — higher, 2.98%
- COc1ccc(-c2cc(C(=O)OC3CCOC3=O)c3ccccc3n2)cc1OC (stereo unspecified) — lower, -3.98%
- CCOC(=O)N1CCN(C(=O)CSc2ccc(-c3ccccc3OC)nn2)CC1 — higher, 3.28%
- COC(=O)c1ccc(Cl)c(S(=O)(=O)N2CCCC2)c1 — higher, 4.58%
- C=C(C)C1Cc2c(C)nn(-c3cccc4ccccc34)c2C1 (stereo unspecified) — higher, 13.7%
- C=C(C)C1Cc2c(C)nn(-c3ccccc3)c2C1 (stereo unspecified) — higher, 3.68%
- COc1ccccc1CCc1nnc(CCC(=O)NC(C)Cc2cccnc2)o1 (stereo unspecified) — higher, 4.51%
- COc1ccccc1Nc1nnc(SCC(=O)N2CCCC2)s1 — lower, -3.72%
- O=C(CCC1CCCCC1)NNC(=O)NC12CC3CC(CC(C3)C1)C2 — lower, -2.75%
- OC(CNCc1ccco1)Cn1c2ccccc2c2ccccc21 (stereo unspecified) — lower, 0.42%
- OC(CNCC1CCCO1)Cn1c2ccc(Br)cc2c2cc(Br)ccc21 (stereo unspecified) — higher, 43.1%
- O=C(CCc1nnc(Cc2c[nH]c3ccccc23)o1)NC1CCCC1 — lower, -6.46%
- CN(C)S(=O)(=O)c1ccc(NC(=O)CSc2nnnn2C)cc1 — higher, 2.23%
- Cc1ccc(S(=O)(=O)NC(=O)Nc2cc(C(C)(C)C)on2)cc1 — lower, -7.06%
- Cc1ccc2cc(CCNC(=O)c3cccc([N+](=O)[O-])c3)c(=O)[nH]c2c1 — higher, 2%
- COc1ccc(OC)c2sc(NC(=O)C3=COCCO3)nc12 — higher, 6.97%
- COc1ccc2nc(NC(=O)c3ccc4ncsc4c3)sc2c1 — higher, 8.2%
- COc1ccc(-c2csc(NC(=O)COC(=O)C3=COCCO3)n2)cc1 — higher, 4.53%
- COc1ccc(CCNC(=O)C2=COCCO2)cc1 — lower, 0.72%
- Cc1ccnc2nc(C(=O)Nc3nnc(-c4ccc(Cl)cc4)o3)nn12 — lower, -1.12%
- CCc1nnc(NC(=O)c2ccc3ncsc3c2)s1 — lower, -18.6%
- COc1ccc(C)c2sc(NC(=O)C3=COCCO3)nc12 — higher, 5.95%
- O=C(COc1ccc(Cl)cc1Cl)Nc1nnc(C2=COCCO2)o1 — higher, 1.29%
- COc1ccc(CC2(CO)CCN(Cc3cnn(-c4ccc(F)cc4)c3)CC2)cc1 — lower, -9.12%
- NC(=O)c1ccccc1NS(=O)(=O)c1ccc2c(c1)OCCO2 — lower, -3.34%
- CN1CCN(c2ccc(Cl)cc2NC(=O)c2ccc(S(=O)(=O)N(C)C)cc2)CC1 — lower, -2.17%
- COc1ccc(C(=O)NC(=S)Nc2cccc(NC(=O)c3ccco3)c2)cc1[N+](=O)[O-] — higher, 6.53%
- CCCN1C(=O)c2ccccc2NC1c1ccc(OC)c(CSc2ccccn2)c1 (stereo unspecified) — lower, -2.45%
- CCN(CC)S(=O)(=O)c1ccc(/C=C/C(=O)Nc2c(C)n(C)n(-c3ccccc3)c2=O)cc1 — lower, -0.04%
- Cn1c(=O)c([N+](=O)[O-])c(NCCCn2ccnc2)c2ccccc21 — lower, -3.33%
- Cc1ccccc1-n1nnnc1SC(C)C(=O)NC1CCCc2ccccc21 (stereo unspecified) — higher, 10.2%
- Cc1ccc(NCc2nnc(SCC(N)=O)o2)c(C)c1 — lower, -3.32%
- Cn1c(CNc2cccc(Cl)c2)nnc1SCC(=O)OC1CCCCC1 — higher, 62.1%
- O=C(CSc1nnc(CNc2ccc(F)cc2)o1)OC1CCCCC1 — higher, 25.5%
- Cc1ccc(C(=O)CSc2nnc(CNc3ccc(C)cc3C)o2)cc1 — lower, -7.6%
- COC(=O)Nc1ccc(S(=O)(=O)N2CCCCC2C(=O)NCc2ccco2)cc1 (stereo unspecified) — lower, -7.03%
- O=C(COC(=O)CNS(=O)(=O)/C=C/c1ccccc1)NC1CCS(=O)(=O)C1 (stereo unspecified) — lower, -7.59%
- O=C(COc1ccc(Br)cc1Br)NC(=O)NC1CCCC1 — higher, 3.86%
- Cc1ccc(CNc2ccc(N3CCOCC3)c(C(=O)O)c2)s1 — lower, -3.09%
- O=C1c2cccc3cccc(c23)C(=O)N1CC1CCN(CC(O)COCc2ccc3c(c2)OCO3)CC1 (stereo unspecified) — higher, 76.5%
- COc1cccc(OCC(O)CN2CCC(CN3C(=O)c4cccc5cccc(c45)C3=O)CC2)c1 (stereo unspecified) — lower, -4.13%
